Source: PubChem BioAssay (NCI)
This is part of a sample that, as a whole, favours compounds with a hit. Of some 83,000 tested, about 20% had one in any assay.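 96-well plates, one dose, 48 hours. Percent growth reported; active if below 10.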 Activity calls are given as the source filed them.

What was measured:
Test in all cases: NCI-60 one-dose screen, 48 h (100 = growth as untreated, 0 = no growth, -100 = all killed)
Conditions in all cases: 10 µM
NCI-H23 lung = tested on: NCI-H23 lung
NCI-H322M lung = tested on: NCI-H322M lung
HOP-62 NSCLC = tested on: HOP-62 NSCLC
NCI-H460 lung = tested on: NCI-H460 lung
NCI-H522 lung = tested on: NCI-H522 lung
A549/ATCC NSCLC = tested on: A549/ATCC NSCLC
786-0 renal = tested on: 786-0 renal
COLO 205 colon = tested on: COLO 205 colon
DU-145 prostate = tested on: DU-145 prostate
K-562 leukemia = tested on: K-562 leukemia
MALME-3M melanoma = tested on: MALME-3M melanoma
MDA-MB-231 breast = tested on: MDA-MB-231 breast
RXF 393 renal = tested on: RXF 393 renal
SF-268 CNS = tested on: SF-268 CNS
SF-539 CNS = tested on: SF-539 CNS
UACC-257 melanoma = tested on: UACC-257 melanoma
M14 melanoma = tested on: M14 melanoma
HOP-92 NSCLC = tested on: HOP-92 NSCLC
SF-295 CNS = tested on: SF-295 CNS
NCI-H226 lung = tested on: NCI-H226 lung

Measured: growth

Cc1ccc(S(=O)(=O)O)c(C)c1
inactive: NCI-H23 lung 105% | NCI-H322M lung 96.7% | HOP-62 NSCLC 94.5% | NCI-H460 lung 103% | NCI-H522 lung 90.2% | A549/ATCC NSCLC 104% | 786-0 renal 103% | COLO 205 colon 104% | DU-145 prostate 108% | K-562 leukemia 98.8% | MALME-3M melanoma 88.4% | MDA-MB-231 breast 116% | RXF 393 renal 117% | SF-268 CNS 114% | SF-539 CNS 101% | UACC-257 melanoma 108% | M14 melanoma 101%

NCCCN
inactive: NCI-H23 lung 112% | NCI-H322M lung 108% | HOP-62 NSCLC 99.4% | NCI-H460 lung 108% | HOP-92 NSCLC 103% | NCI-H522 lung 105% | A549/ATCC NSCLC 105% | 786-0 renal 104% | COLO 205 colon 122% | DU-145 prostate 107% | K-562 leukemia 103% | MALME-3M melanoma 95.5% | MDA-MB-231 breast 106% | RXF 393 renal 115% | SF-268 CNS 103% | SF-539 CNS 102% | M14 melanoma 112%

COc1cc2c3cc1Oc1c(OC)c(OC)cc4c1C(Cc1ccc(O)c(c1)Oc1ccc(cc1)CC3N(C)CC2)N(C)CC4 (configuration not stated)
active: HOP-62 NSCLC 4.33% | NCI-H460 lung 2.92% | HOP-92 NSCLC -17.1% | NCI-H522 lung -34.4% | A549/ATCC NSCLC -33% | COLO 205 colon -97.3% | K-562 leukemia 0.419% | MALME-3M melanoma -79.3% | MDA-MB-231 breast -24.1% | RXF 393 renal -14.9% | SF-539 CNS -23.5% | UACC-257 melanoma -62.2% | M14 melanoma -77.8%
inactive: NCI-H23 lung 10.8% | NCI-H322M lung 44.6% | 786-0 renal 32.3% | DU-145 prostate 33.4% | SF-268 CNS 36.2%

CC(=O)OCCO
inactive: NCI-H23 lung 108% | NCI-H322M lung 102% | HOP-62 NSCLC 109% | NCI-H460 lung 111% | NCI-H522 lung 111% | A549/ATCC NSCLC 99.2% | 786-0 renal 101% | COLO 205 colon 107% | DU-145 prostate 110% | K-562 leukemia 103% | MALME-3M melanoma 93.5% | MDA-MB-231 breast 121% | RXF 393 renal 105% | SF-268 CNS 106% | SF-539 CNS 104% | UACC-257 melanoma 102% | M14 melanoma 105%

CCCCCCCCO
inactive: NCI-H23 lung 97.5% | NCI-H322M lung 108% | HOP-62 NSCLC 99.6% | NCI-H460 lung 103% | HOP-92 NSCLC 107% | NCI-H522 lung 107% | A549/ATCC NSCLC 100% | 786-0 renal 102% | COLO 205 colon 114% | DU-145 prostate 104% | K-562 leukemia 101% | MALME-3M melanoma 106% | MDA-MB-231 breast 118% | RXF 393 renal 106% | SF-268 CNS 108% | SF-295 CNS 108% | SF-539 CNS 97.4% | UACC-257 melanoma 101% | M14 melanoma 105%

COC(=O)c1ccc(C(C)C)cc1
inactive: NCI-H23 lung 100% | NCI-H322M lung 95.8% | HOP-62 NSCLC 87.8% | NCI-H460 lung 114% | HOP-92 NSCLC 82.7% | NCI-H522 lung 79.3% | A549/ATCC NSCLC 90.5% | 786-0 renal 100% | COLO 205 colon 98% | DU-145 prostate 105% | K-562 leukemia 116% | MALME-3M melanoma 99.9% | MDA-MB-231 breast 113% | RXF 393 renal 122% | SF-268 CNS 101% | SF-295 CNS 100% | SF-539 CNS 102% | UACC-257 melanoma 90.9% | M14 melanoma 88.6%

CCO/C=C1\SC(=S)N(c2cccc(C)c2)C1=O
inactive: NCI-H23 lung 108% | NCI-H226 lung 93.4% | NCI-H460 lung 102% | 786-0 renal 106% | COLO 205 colon 108% | DU-145 prostate 111% | K-562 leukemia 99.5% | MALME-3M melanoma 98.4% | MDA-MB-231 breast 117% | RXF 393 renal 105% | SF-268 CNS 101% | SF-295 CNS 97% | SF-539 CNS 97.8% | M14 melanoma 119%

O=C(NN=C1CCCCC1)C(=O)NN=C1CCCCC1
inactive: NCI-H226 lung 101% | NCI-H322M lung 124% | HOP-62 NSCLC 98.1% | NCI-H460 lung 117% | HOP-92 NSCLC 101% | NCI-H522 lung 98.7% | A549/ATCC NSCLC 116% | 786-0 renal 105% | COLO 205 colon 106% | DU-145 prostate 121% | K-562 leukemia 81.1% | MALME-3M melanoma 127% | MDA-MB-231 breast 113% | RXF 393 renal 107% | SF-268 CNS 99.1% | SF-295 CNS 113% | SF-539 CNS 101% | UACC-257 melanoma 108%

NC(=S)N/N=C/c1ccc(N)cc1
inactive: NCI-H23 lung 89.5% | NCI-H322M lung 99.4% | HOP-62 NSCLC 97% | NCI-H460 lung 106% | HOP-92 NSCLC 89.1% | NCI-H522 lung 92.3% | A549/ATCC NSCLC 76% | 786-0 renal 99.9% | COLO 205 colon 110% | DU-145 prostate 108% | K-562 leukemia 98.7% | MALME-3M melanoma 104% | MDA-MB-231 breast 97% | RXF 393 renal 107% | SF-268 CNS 97.1% | SF-295 CNS 102% | SF-539 CNS 103% | UACC-257 melanoma 82.9% | M14 melanoma 98.4%

CN(C)C(=O)Oc1cccc([N+](C)(C)C)c1
inactive: NCI-H226 lung 92.8% | NCI-H322M lung 129% | HOP-62 NSCLC 100% | NCI-H460 lung 113% | NCI-H522 lung 109% | A549/ATCC NSCLC 102% | 786-0 renal 116% | COLO 205 colon 109% | DU-145 prostate 113% | K-562 leukemia 104% | MALME-3M melanoma 131% | MDA-MB-231 breast 91.1% | RXF 393 renal 114% | SF-268 CNS 106% | SF-295 CNS 96.8% | SF-539 CNS 106% | UACC-257 melanoma 97.8% | M14 melanoma 126%

COc1cc2c3c(n(C)c(=O)c2cc1OC)-c1cc2c(cc1C3=O)OCO2
active: NCI-H522 lung 1.48%
inactive: NCI-H226 lung 66.9% | NCI-H322M lung 89.9% | HOP-62 NSCLC 45.1% | NCI-H460 lung 29.3% | A549/ATCC NSCLC 81.8% | 786-0 renal 77.1% | COLO 205 colon 72.5% | DU-145 prostate 56.5% | K-562 leukemia 40.8% | MALME-3M melanoma 81.6% | MDA-MB-231 breast 97.1% | RXF 393 renal 75.7% | SF-268 CNS 59.3% | SF-295 CNS 29.4% | SF-539 CNS 63.7% | UACC-257 melanoma 78.2% | M14 melanoma 63%

O=c1cc2oc3cc(O)c(O)cc3c(-c3ccccc3O)c-2cc1O
inactive: NCI-H226 lung 87% | NCI-H322M lung 57.5% | HOP-62 NSCLC 63% | NCI-H460 lung 96% | NCI-H522 lung 66.8% | A549/ATCC NSCLC 108% | 786-0 renal 57.2% | COLO 205 colon 126% | DU-145 prostate 86% | K-562 leukemia 54.1% | MALME-3M melanoma 105% | MDA-MB-231 breast 81.9% | RXF 393 renal 60.1% | SF-295 CNS 101% | SF-539 CNS 52.3% | UACC-257 melanoma 130% | M14 melanoma 77.1%
active: HOP-92 NSCLC 7.48% | SF-268 CNS -1.76%

CCC(C#N)(CC)c1ccccc1
inactive: NCI-H226 lung 99.3% | HOP-62 NSCLC 92.9% | NCI-H460 lung 104% | A549/ATCC NSCLC 111% | COLO 205 colon 106% | DU-145 prostate 109% | K-562 leukemia 97.1% | MALME-3M melanoma 121% | MDA-MB-231 breast 97.4% | RXF 393 renal 115% | SF-268 CNS 99.3% | SF-295 CNS 113% | SF-539 CNS 113% | UACC-257 melanoma 104%

CCCCC(=O)c1ccc(OC)cc1
inactive: NCI-H226 lung 99.7% | NCI-H322M lung 111% | HOP-62 NSCLC 112% | NCI-H460 lung 104% | NCI-H522 lung 91.2% | A549/ATCC NSCLC 97.4% | 786-0 renal 96.2% | COLO 205 colon 118% | DU-145 prostate 104% | K-562 leukemia 105% | MALME-3M melanoma 94% | MDA-MB-231 breast 109% | SF-268 CNS 107% | SF-295 CNS 92% | SF-539 CNS 110% | UACC-257 melanoma 91.2% | M14 melanoma 99.4%

COCCOC(=O)c1ccc(C(C)C)cc1
inactive: NCI-H322M lung 98.2% | HOP-62 NSCLC 80.3% | NCI-H460 lung 108% | HOP-92 NSCLC 81.8% | NCI-H522 lung 79.7% | A549/ATCC NSCLC 79.5% | 786-0 renal 93.8% | COLO 205 colon 104% | DU-145 prostate 103% | K-562 leukemia 106% | MALME-3M melanoma 92.7% | MDA-MB-231 breast 102% | RXF 393 renal 124% | SF-268 CNS 99.1% | SF-295 CNS 104% | SF-539 CNS 99% | UACC-257 melanoma 81% | M14 melanoma 93.2%

CCCCC/C=N/Nc1nc(C)cc(=O)[nH]1
inactive: NCI-H226 lung 97.5% | NCI-H322M lung 100% | HOP-62 NSCLC 117% | NCI-H460 lung 107% | NCI-H522 lung 112% | A549/ATCC NSCLC 86.8% | 786-0 renal 102% | COLO 205 colon 121% | DU-145 prostate 114% | K-562 leukemia 105% | MALME-3M melanoma 103% | MDA-MB-231 breast 95.2% | RXF 393 renal 105% | SF-268 CNS 107% | SF-295 CNS 88.8% | SF-539 CNS 108% | UACC-257 melanoma 93.1% | M14 melanoma 106%

S=c1nn[nH]c2ccccc12
inactive: NCI-H226 lung 93.8% | NCI-H322M lung 95.6% | HOP-62 NSCLC 98% | NCI-H460 lung 105% | A549/ATCC NSCLC 96.4% | 786-0 renal 111% | COLO 205 colon 93.4% | DU-145 prostate 120% | K-562 leukemia 99% | MALME-3M melanoma 148% | MDA-MB-231 breast 93.4% | RXF 393 renal 114% | SF-268 CNS 110% | SF-295 CNS 113% | SF-539 CNS 105% | UACC-257 melanoma 108% | M14 melanoma 102%
